# Rows were chosen to be rich in hits. Some 10% of all compounds tested hit in one or more screens of this group.
# Mm-Cpn inhibitor: blocks the Methanococcus maripaludis chaperonin Mm-Cpn; purified Mm-Cpn ATPase, ADP Transcreener TR-FRET; Potency, µM (titrated, usually from 76.9 µM), inactives show top-dose activity, negative = inhibition, actives largely listed as inhibitors; hit rate 0.031% among 330,000; AID 504842; further: potency means the concentration at half of the fitted maximal effect; nearly all actives have a fitted effect of over 80% in size
#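 TR-FRET (320 nm excitation; 590 and 665 nm emission) reports ADP made from 10 uM ATP by 25 nM enzyme; compounds were preincubated 10 min, reaction run 30 min, both at 37°C.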
# PLK1 PBD block: blocks phosphopeptide binding to human PLK1 polo-box domain; P53350; Plk1 PBD binding of FITC phosphopeptide, fluorescence polarization; Potency, µM, without a hit: max response, negative = inhibition, most hits filed as inhibitors; hit rate 2.8% among 360,000; further: potency means the concentration at half of the fitted maximal effect; series mostly up to about 57 µM; nearly all actives have a fitted effect of over 65% in size
# G9a block: inhibitors of human histone lysine methyltransferase G9a. Q96KQ7. G9a H3K9 monomethylation, AlphaScreen, 2 h. Potency, µM (top dose mostly 102 µM), for inactives: at the top dose activity, negative = inhibition, actives largely listed as inhibitors. hit rate 8.8% among 350,000. AID 504332; further: potency means the concentration at half of the fitted maximal effect; nearly all actives have a fitted effect of over 75% in size
# Target sequence (Q96KQ7 913-1193 limits assumed): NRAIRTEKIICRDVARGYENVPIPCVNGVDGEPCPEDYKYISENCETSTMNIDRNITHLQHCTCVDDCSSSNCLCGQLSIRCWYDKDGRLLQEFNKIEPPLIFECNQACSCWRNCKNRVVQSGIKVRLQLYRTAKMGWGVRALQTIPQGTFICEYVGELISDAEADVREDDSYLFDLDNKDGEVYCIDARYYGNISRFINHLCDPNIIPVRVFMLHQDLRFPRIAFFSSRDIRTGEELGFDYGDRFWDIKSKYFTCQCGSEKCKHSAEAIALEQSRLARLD
#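 Step 1: enzyme (final 20 nM) with compound, 15 min RT. Step 2: substrate peptide 500 nM and SAM 20 uM, 2 h RT. Step 3: anti-H3K9me1 antibody and AlphaScreen beads, 10 min, then plate read.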
# Sfp PPTase inh: blocks B. subtilis Sfp PPTase activity; Q9F4F7; Biochemical Sfp PPTase activity, qHTS; Potency, µM, without a hit: largest response in the series, negative = inhibition, hits mostly inhibitors; hit rate 3.5% among 310,000; AID 1490;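 further: the enzyme is Sfp with the accession as filed and its product quenches rhodamine fluorescence; potency means the concentration at half of the fitted maximal effect; 0% = enzyme reaction without inhibitor and -100% = no enzyme wells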
#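 After 15 min at room temperature with compound, 15 nM Sfp received 5 uM rhodamine-CoA plus 12.5 uM BHQ-2-ybbR (50 mM Hepes pH 7.6, 10 mM MgCl2). Rate came from the fluorescence difference over 30 min, ex 525/em 598 nm.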
# VDR inh: blocks the human vitamin D receptor; P11473; VDR-SRC2-3 peptide fluorescence polarization, 2 h; Potency, µM, without a hit: max response, negative = inhibition, hits mostly inhibitors; hit rate 0.93% among 400,000; further: potency means the concentration at half of the fitted maximal effect
# Target sequence (P11473 whole entry, looked up): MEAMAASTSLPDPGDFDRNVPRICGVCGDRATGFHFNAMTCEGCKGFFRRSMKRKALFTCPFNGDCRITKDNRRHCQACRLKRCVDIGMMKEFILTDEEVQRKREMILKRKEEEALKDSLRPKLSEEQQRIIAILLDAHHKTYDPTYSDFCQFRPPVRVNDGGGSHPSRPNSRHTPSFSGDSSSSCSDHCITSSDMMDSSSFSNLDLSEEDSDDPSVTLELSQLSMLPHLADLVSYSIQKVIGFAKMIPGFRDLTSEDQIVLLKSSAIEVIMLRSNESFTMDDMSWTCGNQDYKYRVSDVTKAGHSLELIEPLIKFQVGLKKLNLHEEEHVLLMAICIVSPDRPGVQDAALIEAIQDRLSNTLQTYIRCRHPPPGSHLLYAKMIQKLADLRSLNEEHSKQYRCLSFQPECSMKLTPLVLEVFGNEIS
#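 The screen uses fluorescence polarization to detect compounds that interfere with recruitment of the SRC2-3 coactivator peptide to VDR; plates are read after 2 h at room temperature.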
# CCT chaperon mod: changes cytosolic chaperonin activity. purified chaperonin ATPase assay, HTRF ADP detection, 30 min. activity change, % (concentration not given with the values), hits read low. hit rate 0.3% among 360,000. AID 651819; in the data active means activity change below about -30%
#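 First, chaperonin was dispensed at 40 nM or 20 nM final depending on batch activity. Next, compounds were pinned at 76 uM and ATP added at 10 uM. After 30 min at 37 °C, ADP detection reagents ran 30 min at ambient temperature.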
# An asterisk follows results filed as active; ? = inconclusive; / = not tested or not shown; [ ] = another dose, or the depositor's remark. Unless noted, the call rests on the fitted dose curve; in most records, active means well fitted curve in the direction sought with a large enough effect; inconclusive means small, poorly fitted or top-dose-only effect, or another doubt; inactive means no such curve, though single readings can be large; an effect the other way counts as inactive or inconclusive. Unless noted, on the % scale 0 is the no-effect control and ±100 the full control effect.
SMILES,Mm-Cpn inhibitor,PLK1 PBD block,G9a block,Sfp PPTase inh,VDR inh,CCT chaperon mod
CCOc1ccccc1CNC(=O)C1CCN(S(=O)(=O)c2cccc3nonc23)CC1,/,/,0.7%[59 µM],/,5.6%,/
CCCCC12CN3CC(C)(CN(C1)C3c1c[nH]c3ccccc13)C2=O (stereo not drawn),/,/,?,/,-1.7%,/
COCCNC(=O)C1=CC(c2ccc3c(c2)OCO3)=NS(=O)(=O)N1C,/,/,-1.1%[59 µM],/,-1.8%,/
COc1cc2c(cc1OC)CN(CCC(=O)c1ccc(Br)cc1)CC2,-3.2%,4.74µM*,14.1µM*,-7.7%,70.8µM*,0.2
COc1cc(-c2nc3ccc(C)cn3c2Nc2ccc3c(c2)OCCO3)ccc1O,-16.1%,-3.1%,22.4µM*,-16.8%,-6.5%,-0.5
COc1ccc(N(CC(=O)N2CCN(c3ccc(F)cc3)CC2)S(=O)(=O)c2c(C)nn(C)c2C)cc1,/,/,-28.7%[59 µM],/,2.1%,/
O=C(C/C=N\OCc1ccc(Cl)cc1Cl)Nc1ccccc1,-1.8%,-17.1%,76.3%,9.0%,17.1%,-0.4
CCN1CCN(c2ccc(S(=O)(=O)N3CCCCC3)cc2NC(=O)c2cccc(OC(F)F)c2)CC1,1.1%,4.4%,12.6µM*,/,-1.7%,1.5
CC(=O)N1CCc2c(sc(NC(=O)c3cccc(N4C(=O)CCC4=O)c3)c2C(N)=O)C1,0.1%,-29.3%,44.7µM*,-16.8%,?,-1.8
O=C(Nc1n[nH]c(=S)s1)c1ccco1,1.8%,?,1.41µM*,56.2µM*,-23.4%,-2.8
CC(=O)N/N=C/c1cc(C(C)C)cc(/C=N/NC(C)=O)c1O,-5.9%,21.2µM*,/,3.3%,-10.3%,0.6
Cc1cccc(N=C(NO)c2nonc2N)c1,1.6%,-6.7%,5.5%,2.2%,6.2%,-1.5
COc1ccc(NC(=O)c2cc3c(=O)n(Cc4cccnc4)ccc3nc2C)cc1Cl,/,/,6.3%[59 µM],/,7.8%,/
CC(C)NCc1cccc([N+](=O)[O-])c1,0.8%,-4.5%,2.51µM*,?,?,0.3
COc1cccc(C2C(C(=O)c3cc4cccc(OC)c4o3)=C(O)C(=O)N2c2cc(C)on2)c1OC (stereo not drawn),-19.2%,-11.4%,6.7%[12.7 µM],8.8%,-12.9%,-0.1
COCCNC(=O)c1c(-c2ccccc2)c(-c2ccccc2)nn(C)c1=O,/,/,?,/,13.4%,/
Fc1ccc(-n2ncc3c(NC4CCCCCC4)ncnc32)cc1,/,/,9.4%[59 µM],/,10.5%,/
COCCCn1c(O)c(/C=C2\N=C(C#N)C(=Nc3ccc(C)cc3)O2)sc1=S,2.0%,9.8%,?,12.6µM*,-0.9%,2.6
O=C(O)c1ccc(CSc2nnc(COc3ccccc3)o2)cc1,-1.7%,?,44.7µM*,2.7%,17.4%,-2.9
O=C(c1ccccc1)N1N=C(c2ccccc2)CC1(O)C(F)(F)F (stereo not drawn),0.5%,-7.5%,5.3%[0.501 µM],0.2%,-15.9%,0.6
CCCCOC(=O)Nc1ccc(S(=O)(=O)Nc2cc(C)nc(C)n2)cc1,1.0%,-1.8%,11.1%[59 µM],8.4%,-12.9%,0.7
O=[N+]([O-])C(=C1Nc2ccccc2N1)C(Cl)=C(Cl)Cl,1.9%,-16.0%,/,89.1µM*,?,-3.5
Cc1ccc(CCNC(=O)C2CCN(Cc3nc(-c4ccccc4C)oc3C)CC2)cc1,/,/,-49.0%[59 µM],/,?,/
COc1ccc(-n2cc(CN[C@H]3CCCCNC3=O)c(-c3cccc(F)c3)n2)cc1,-1.5%,0.8%,-43.3%,13.0%,17.7%,1.6
Cc1ccc(C)c(-n2c3nc(=O)[nH]c(=O)c-3cc3cc([N+](=O)[O-])ccc32)c1,-2.6%,7.52µM*,10µM*,50.1µM*,?,-1.7
SMILES,Mm-Cpn inhibitor,PLK1 PBD block,G9a block,Sfp PPTase inh,VDR inh,CCT chaperon mod
O=C1Nc2ccccc2N=C(c2ccccc2)C1N(Cc1ccc(F)cc1)C(=O)c1cccnc1 (stereo not drawn),/,5.0%,/,/,/,-0.6
O=C(COC(=O)C(Cc1ccccc1)NC(=O)c1cccs1)NCc1ccccc1 (stereo not drawn),0.3%,1.1%,-5.3%[12.7 µM],/,3.5%,1.9
Cc1n[nH]c(=O)c2c(NC(=O)CSc3ccc(F)cc3)oc(C)c12,0.7%,?,-49.7%,/,-2.5%,-3.3
C#CCOc1c(/C=C\c2nc(O)c([N+](=O)[O-])c(=O)[nH]2)cc(Br)cc1OC,-3.5%,-10.9%,-23.5%,-5.5%,22.4µM*,0.5
NC(=O)c1ccc[n+](Cc2ccccc2)c1,2.4%,-4.1%,70.8µM*,0.9%,-23.8%,-3.3
CCC(=O)NC(=S)Nc1cccc(NC(=O)c2ccccc2Cl)c1,-0.6%,26.7µM*,17.8µM*,-22.7%,-5.9%,0.1
CN(C)c1ncc2nc(CCc3ccccc3)c(=O)n(Cc3ccc(F)cc3)c2n1,/,/,-2.9%[12.7 µM],?,-7.7%,/
CC1=NOC(=O)/C1=C/c1ccc(O)cc1,-1.4%,9.47µM*,50.1µM*,39.8µM*,?,1.5
CCCCC1S/C(=N/N=C/c2ccco2)NC1=O (stereo not drawn),0.8%,0.0%,-6.1%[59 µM],5.2%,16.9%,-41.9*
COc1ccc(-n2ccnc2SCC(=O)Nc2nnc(C)s2)cc1,/,/,-0.3%[59 µM],/,3.5%,/
C/C(=N\NC(=O)c1ccc(O)cc1)c1ccc2c(c1)Nc1ccccc1S2,-6.9%,9.5%,15.8µM*,-2.4%,2.1%,-4.1
Cc1cccc(CSc2nc(=O)c3c(n2C)NC(=O)CC3c2cc(F)cc(F)c2)c1 (stereo not drawn),/,/,5.0%[59 µM],/,3.3%,/
COc1cc(CN(C)Cc2ccccc2)cc(OC)c1O,-1.9%,-14.8%,8.91µM*,?,3.8%,-5.6
O=C(c1ccco1)N1CCN(Cc2ccc(F)cc2)CC1,-1.7%,2.6%,11.2µM*,-19.1%,2.4%,1.3
Cc1cccc(NC(=O)c2c(NC(=O)c3ccccc3)sc3c2CCCC3)c1,/,/,1.26µM*,/,79.4µM*,/
CCCCCCCc1cc2c(cn1)C(=O)C(C)(OC(C)=O)C(O)=C2Cl (stereo not drawn),/,/,/,0.8%,?,/
CCOc1ccc(S(=O)(=O)Nc2nc3ccccc3nc2Nc2ccc(N3CCOCC3)cc2)cc1,-1.8%,-17.1%,10µM*,-5.1%,-19.3%,-1.7
Cc1ccc(SCC(c2ccccc2)N2CCN(CCc3ccccc3)CCC2=O)cc1 (stereo not drawn),/,/,/,-4.8%,-14.7%,/
CCCC1C(c2ccco2)NC(c2ccco2)CC1(C)O (stereo not drawn),0.6%,-3.1%,6.31µM*,-25.6%,-9.4%,-1.3
CCOc1ccc(OCc2ccc(C(=O)N3CCOCC3)cc2)cc1,-1.4%,-13.0%,-37.6%[59 µM],11.4%,4.8%,1.9
COc1cc(Cl)c(C)cc1NC(=O)CSc1cc(-c2ccccc2)nc(C)n1,/,/,17.9%[59 µM],/,23.8%,/
Cc1ccc(N2C(=O)CC(Sc3cccs3)C2=O)cc1 (stereo not drawn),-1.6%,0.0%,35.5µM*,-8.5%,-17.8%,-0.1
CC(=O)N1c2ccc(S(=O)(=O)N3CCC(C(=O)NCc4ccc(Cl)cc4)CC3)cc2CC1C (stereo not drawn),0.2%,7.52µM*,/,0.6%,25.1µM*,-0.6

# Screening data deposited in PubChem BioAssay by National Center for Advancing Translational Sciences (NCATS).
